The values that follow come from PubChem BioAssay AID485344 (National Center for Advancing Translational Sciences (NCATS), 2010).

Molecules are shown by their SMILES. The whole screen tested about 340,000 compounds, of which about 6,900 (2%) were called active. This is one part of a sample in which actives are shown more often than they occur. Values without a mark were called inactive. Cut-off read from the data, not from the text of the source: active = inhibition above about 30%; inactive = below that, where a call was filed.

The target in the experiment is D(2) dopamine receptor (Homo sapiens) (UniProt P14416). Nature of the experiment: HTS Assay for Allosteric Antagonists of the Human D2 Dopamine Receptor: Primary Screen for Antagonists. Note: 0% is about no effect. Conditions: HEK293 TREx D2 cells, calcium flux, dopamine EC80; at 10 µM; stronger effect = higher value. A digest of the protocol: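 Antagonism is scored as inhibition of an EC80 dopamine-evoked calcium signal in a force-coupled, tetracycline-inducible HEK293 T-REx D2 line, with compound present 180 s before agonist.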
D(2) dopamine receptor (Homo sapiens), sequence (P14416 whole entry, looked up): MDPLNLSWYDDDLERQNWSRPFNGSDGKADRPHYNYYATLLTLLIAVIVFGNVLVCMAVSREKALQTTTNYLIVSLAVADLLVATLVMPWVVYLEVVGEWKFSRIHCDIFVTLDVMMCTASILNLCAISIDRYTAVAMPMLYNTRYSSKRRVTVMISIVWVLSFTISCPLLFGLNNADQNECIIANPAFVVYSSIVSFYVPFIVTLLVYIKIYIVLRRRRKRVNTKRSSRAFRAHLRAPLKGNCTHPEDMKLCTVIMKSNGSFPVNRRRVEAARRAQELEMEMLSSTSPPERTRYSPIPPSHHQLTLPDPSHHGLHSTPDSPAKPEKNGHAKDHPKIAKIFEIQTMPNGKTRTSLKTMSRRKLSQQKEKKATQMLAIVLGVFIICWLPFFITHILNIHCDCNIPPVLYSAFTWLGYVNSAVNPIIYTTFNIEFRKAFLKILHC
With `CCN(Cc1ccccc1)C(=O)Cc1ccc(OC)c(S(=O)(=O)N2CCOCC2)c1`, the inhibition is -8.71%.
As for `CS(=O)(=O)N(CC(O)Cn1c2ccccc2c2ccccc21)c1cccc2ccccc12` (stereo not drawn), the figure is 31.2% (active); as for `Nc1c(NCCc2ccccc2)c2ccccc2oc1=O`, -22.5%.
On to `OCCNCc1cccc(OCc2ccccc2Cl)c1`, for which the inhibition was 1.43%.
Take `CC(NCC(=O)Nc1ccccc1C(=O)NC1CC1)c1ccccc1Cl` (stereo not drawn): the inhibition was 26.6%.
Consider `O=C(O)c1cccnc1Sc1ncnc2sc3c(c12)CCC3`, for which the inhibition was 34.2% (active).
As for `CC(=O)Nc1ccc(S(=O)(=O)N2CCN(CCCOc3cc(C)ccc3C)CC2)cc1`, the figure is 3.73%; as for `COc1ccc(CN2CC(C(=O)NCCc3ccc(Cl)cc3)CC2=O)cc1` (stereo not drawn), 4.69%.
As for `COc1ccccc1CNS(=O)(=O)c1cc2c3c(c1)CCC(=O)N3CCC2`, the figure is -11.8%.
As for `Cc1ccc(-c2cc(C(=O)NC3CCN(Cc4ccccc4)CC3)c3ccccc3n2)cc1`, the figure is -27.8%; as for `CC1CN(c2nc(Nc3ccccc3)nc(N)c2[N+](=O)[O-])CC(C)O1` (stereo not drawn), 13.4%.
In the case of `Cc1ccc(S(=O)(=O)CCC(=O)Nc2nnc(CC(C)C)s2)cc1`, the inhibition is -13.3%.
As for `O=C(/C=C/c1ccccc1[N+](=O)[O-])OCC(=O)N1CCCC1`, the figure is 4.52%; as for `Cc1nc(N2CCN(c3ccccn3)CC2)c2c(C)c(C(=O)Nc3ccc(F)cc3)sc2n1`, 8.07%; as for `CCC(C)N(C(=O)Cn1nc(C)c([N+](=O)[O-])c1C)C1CCS(=O)(=O)C1` (stereo not drawn), 15.9%.
As for `Cc1ccc2c(c1)C1CN(C)CCC1N2S(=O)(=O)c1cccc(F)c1` (stereo not drawn), the figure is -6.37%; as for `O=C(CN1C(=O)c2cccnc2Oc2ccc(Cl)cc21)Nc1ccc(F)cc1`, 32.7% (active); as for `COc1ccc(-c2cc(=O)c3c(O)cc(O[C@@H]4O[C@H](CO[C@@H]5O[C@@H](C)[C@H](O)[C@@H](O)[C@H]5O)[C@@H](O)[C@H](O)[C@H]4O)cc3o2)cc1O`, 3.3%.
`CCCCCOC(=O)NCCOC(=O)Nc1ccc(C(=O)OCC)cc1`: the inhibition was 33% (active).
`CCN(c1ccccc1)S(=O)(=O)c1cc(C(=O)NCc2ccccn2)ccc1C`: the inhibition is -6.91%.
`CC(CN1CCOCC1)OC(=O)c1ccc(C(C)(C)C)cc1` (stereo not drawn): the inhibition was 70.8% (active).
As for `CC(C)c1ccc(OCC(O)Cn2cnc3ccccc32)cc1` (stereo not drawn), the figure is 5.76%.
In the case of `O=C(COC(=O)C1CCCCC1)Nc1ccc([N+](=O)[O-])cc1`, the inhibition was 35.3% (active).
As for `O=C(C1CC(=O)N(C2CCCC2)C1)N1CCN(c2cccc(C(F)(F)F)c2)CC1` (stereo not drawn), the figure is 11.8%.
As for `Cc1ccc2nc(Nc3ccccc3)cc(C)c2c1`, the figure is -16.8%; as for `Cc1ccc(S(=O)(=O)N2CCN(C(=O)COC(=O)c3c(C)cc(C)cc3C)CC2)c(C)c1`, -0.571%.
As for `CCOC(=O)N1CCN(Cc2nc3cc(NC(=O)CC)ccc3n2CC)CC1`, the figure is 3.26%; as for `CCNS(=O)(=O)c1ccc(NC(=O)Nc2cccc(C(F)(F)F)c2)cc1`, 38.4% (active).
In the case of `CC(NC(=O)CN(C)S(=O)(=O)c1ccc(F)cc1)C1CC2CCC1C2` (stereo not drawn), the inhibition was 2.6%.
As for `COc1ccc(Nc2cc(Cl)ccc2C(=O)O)cn1`, the figure is 9.54%; as for `CCOC(=O)C1=C(C)NC2=C(C(=O)CC(C)(C)C2)C1c1ccsc1` (stereo not drawn), -9.11%.
As for `CCN(CC(=O)Nc1c(F)cccc1F)C(=O)C1CCC1`, the figure is -5.66%; as for `CCOC(=O)C1=C(c2ccccc2)O/C(=C(/C(=O)OC)C(F)(F)F)S1`, 39% (active).
As for `Nc1c(C(=O)OCC(=O)Nc2ccc(OC(F)F)cc2)[nH]c(=O)[nH]c1=O`, the figure is 0.0124%; as for `O=C1CN(C(=O)CN2C(=O)NC3(CCCCC3)C2=O)c2ccccc2N1`, 3.68%; as for `COCCn1c(C)cc(C(=O)CSc2nnc(C3CC3)n2C2CC2)c1C`, -24.6%.
As to `O=C(COc1ccc(Br)cc1F)NC1CCN(Cc2ccccc2)CC1`, the inhibition was 52.9% (active).
As for `C=CCC(NC(=O)Cc1ccccc1)C(=O)NCCC` (stereo not drawn), the figure is 1.08%.
As for `Cc1cccc(NC(=O)CCN2CC(C)CC(C)C2)c1` (stereo not drawn), the figure is 4.5%; as for `Cc1ccc(C)c(NC(=O)CN(C)C(=O)c2ccc3ncsc3c2)c1`, 17.4%.
As for `Cc1cc(NC(=O)COc2ccc([N+](=O)[O-])cc2)no1`, the figure is -5.38%.
In the case of `CC(CCc1ccccc1)NC(=O)c1cnc(Cl)c(Cl)c1` (stereo not drawn), the inhibition was 43.2% (active).
As for `NS(=O)(=O)c1cc(C(=O)OCC(=O)NNC(=O)c2ccccc2)ccc1Cl`, the figure is 2.99%.
As for `N#Cc1cccc(NC(=O)C2CCCN(C(=O)c3ccc(Cl)cc3)C2)c1` (stereo not drawn), the figure is 19.5%.
As for `O=C(NCC(c1ccco1)N1CCc2ccccc21)c1cccc(F)c1` (stereo not drawn), the figure is 5.81%; as for `CCN(CC)S(=O)(=O)c1ccc2[nH]c(=O)cc(C(=O)N(C)C3CCS(=O)(=O)C3)c2c1` (stereo not drawn), -4.37%; as for `CCOC(=O)c1c(C)[nH]c2c1-c1ccccc1C(=O)C2=O`, -2.67%.
As to `Cc1cccc(-n2c(Cc3cc(=O)[nH]c(=O)[nH]3)nnc2SCC(=O)Nc2cccc(C(F)(F)F)c2)c1`, the inhibition is 36.6% (active).
With `COC(=O)c1c(C)[nH]c(C(=O)/C=C/c2ccc(Cl)cc2)c1C`, the inhibition was 40.8% (active).
As for `CC(Sc1nnc(C2CC2)n1C1CC1)C(=O)Nc1ccc(C(N)=O)cc1` (stereo not drawn), the figure is -13.1%.
As for `Cc1ccc(S(=O)(=O)NCCC(=O)NCc2ccc(Cl)cc2)cc1C`, the figure is -19%; as for `COc1ccc(NC(=O)CN(C)C(=O)c2cccc(S(=O)(=O)N3CCN(c4ccccc4)CC3)c2)cc1`, -9.07%; as for `Cc1cc(C)c(S(=O)(=O)N2CCC(C(=O)OCc3c(C)noc3C)CC2)c(C)c1`, 7.04%.
As for `O=C(OCC(=O)N1CCOCC1)c1ccc2ccccc2c1`, the figure is -1.03%; as for `CCOC(=O)CN1C(=O)C(=O)c2cc(C)ccc21`, 37% (active).
As to `CCOc1cc2[nH]c(=O)n(Cc3ccc(C(=O)NCCCN4CCCC4=O)cc3)c(=O)c2cc1OCC`, the inhibition is 9.71%.
As for `O=C(Cc1ccc(-n2c(=O)[nH]c3ccccc3c2=O)cc1)N1CCN(c2cccc(Cl)c2)CC1`, the figure is 11.5%; as for `COc1ccccc1CNS(=O)(=O)c1cc(C(=O)NCc2ccccn2)c(Cl)cc1Cl`, -2.76%.
